Our source for the INHIBITION values is ChEMBL document CHEMBL4513216, “Probing the Open Global Health Chemical Diversity Library for Multistage-Active Starting Points for Next-Generation Antimalarials” (ACS Infect Dis, 2020).

Structures are written as SMILES. Hit rate of the full screen: of about 65,000 compounds, about 2,100 (3.2%) showed an effect of 50% or more. The median lay at about -52%. Shown is part of a subset that was picked to be rich in strong results.

The assay has as its system Plasmodium falciparum. Nature of the assay: Screen against P. falciparum Asexual Blood Stage (ABS), at 5uM. It is filed as functional, Dd2. The note with it: tested at 5 uM.
As to `CCCOCCN1CCC2(CC1)CC(=O)N(Cc1cc(F)cc(F)c1)C2`, the INHIBITION is 38.7%.
`CCOCc1cncc2c1CCN(C(=O)c1cscn1)C2`: the INHIBITION is -43.3%.
Consider `O=C(CC1CC1)N[C@@H]1CN(C(=O)c2ccoc2)C[C@@H]2CCCO[C@@H]21`, for which the INHIBITION is reported as -102%.
With `COc1cccc(O)c1CN1CCCC(Nc2cccc(F)c2)C1` (stereo not given) the figure was 51.3%.
With `OC(CN1CCN(CC2CCCCC2)CC1)c1ccccc1` (stereo not given) the figure was 3.94%; with `CNC(=O)CN1CCCC12CCN(C(=O)c1ccoc1)CC2`, 53.1%; with `CCN(CC)C1CCN(C(=O)NCc2cccc(-n3cccn3)c2)C1` (stereo not given), -61.3%.
In the case of `Cc1ccc2c(ccn2CC(=O)NC[C@@H]2CCCN3CCCC[C@H]23)c1` it was 49%.
`NC(=O)C(NC1CCN(CC2CCCCC2)CC1)c1ccccc1` (stereo not given): the INHIBITION is recorded as -75%.
On to `Clc1ccc(C2(NCc3noc(C4CC4)n3)CCC2)cc1`, for which the INHIBITION is 16.7%.
In the case of `COC[C@@H]1CC[C@H]2[C@H](CCN2S(=O)(=O)c2ccc(C)cc2)O1` it was -3.1%; in that of `Fc1cccc(NCc2ncc[nH]2)c1`, -155%.
As to `CC(C)(O)CCc1cccc(C(=O)NCc2cnn3cccnc23)c1`, the INHIBITION is given as -126%.
As for `O=C(O)CC(NC(=O)c1ccccc1OC(F)F)c1cccs1` (stereo not given), the INHIBITION is -127%.
Turning to `CC(C)OCCCNC(=O)CN(c1ccc(F)c(F)c1)S(C)(=O)=O`, the INHIBITION came to -105%.
In the case of `COCCN1CCN(Cc2csc(-c3cnn(C)c3)n2)CC1` it was -30.6%; in that of `O=C(N1CCCCC1)N1CCN(CC(O)c2ccccc2)CC1` (stereo not given), -4.34%; in that of `CN(C)C(=O)c1cnn2c1OCCC2`, -117%.
In the case of `O=C1N(Cc2ccc(F)c(F)c2)CCCC12CCN(C1CCCC1)C2` (stereo not given) it was 68.1%; in that of `COc1c(CNC2CCCc3ccccc32)c(C(C)C)nn1C` (stereo not given), 64.8%.
In the case of `CC1c2ncc(CN3CCN(C)CC3)n2CCN1Cc1ccccn1` (stereo not given) it was -124%; in that of `O=C(N1CCCC1)N1CCC[C@]2(C[C@@H](Oc3ncccc3F)CO2)C1`, -39%.
`CN1CCOC(CNCc2ccccc2OCc2ccccn2)C1` (stereo not given): the INHIBITION is 67.7%.
As for `Cc1cccc(CN2CCC3(CCN(Cc4ccccn4)C3)C2=O)c1` (stereo not given), the INHIBITION is listed as 27.8%.
Regarding `Cc1cccc(=O)n1CCC(=O)N1CC[C@](C)(O)[C@H](C)C1`, the INHIBITION is -97.5%.
With `Cc1nc(C)n(CC2CCCN2Cc2nc(-c3ccco3)no2)n1` (stereo not given), the INHIBITION is recorded as -131%.
For the molecule `COCC1CC2(CCN(CC3CC3)CC2)CN1Cc1csc(C)n1` (stereo not given), the INHIBITION worked out at 53.4%.
Turning to `Cc1nc2ccccn2c1CC(=O)N[C@@H]1CC[C@@H](N2CCOCC2)[C@@H]1O`, the INHIBITION was determined as -72.5%.
For `Cc1nc(C2(O)CCCNCC2)sc1CCOc1ccccc1` (stereo not given), the INHIBITION is given as -48.5%.
With `Cc1nn(C)c2nc(N(Cc3cnn(C)c3)C3CCCCC3)sc12`, the INHIBITION is reported as 60%.
Consider `CC(=O)N1CCCC1c1cc(N2CCN(CC(C)(C)C)CC2)cc(C)n1` (stereo not given), for which the INHIBITION was -126%.
For `Cc1cccc(C(=O)Nc2cccc3c2CCCC3)n1`, the INHIBITION is given as -253%.
With `Cc1ccc(CC(=O)N2CCC(Nc3ccc(C)nn3)CC2)cn1`, the INHIBITION is 18.7%.
With `c1cnnc(N2CCCC2CNCc2nc3ccccc3o2)c1` (stereo not given) the figure was -31.6%; with `CC(=O)N(Cc1ncc(C(C)C)o1)C1CCN(CC2CCC2)C1` (stereo not given), -113%.
With `COCC(=O)N1CCC2(CCC2NS(=O)(=O)c2ccccc2)CC1` (stereo not given) the figure was -23.9%; with `CC(C)CN1CCCC1c1ccc(C(=O)Nc2cn(C)nn2)s1` (stereo not given), 52.9%; with `CNS(=O)(=O)CCCN1CCCC1c1noc(C)n1` (stereo not given), -104%.
For the molecule `Cc1noc(C(C)C)c1C(=O)NCCCN1CCCCCC1=O`, the INHIBITION is -62.4%.
Consider `Cc1ccc([C@]2(O)CC[C@H]3CN(Cc4cccc(F)c4F)C[C@H]32)nc1`, for which the INHIBITION was 45.8%.
In the case of `CCOC[C@]12COC[C@H]1CN(Cc1cccc(OC)c1)C2`, the INHIBITION amounted to 3.19%.
In the case of `COc1cccc(CN2CCCCCC2c2cccs2)c1O` (stereo not given) it was 3.59%; in that of `Cc1nc(CN2CCCn3cnc(COC(C)C)c3C2)cs1`, -54.9%.
In the case of `CSc1ccc(-c2nc(CN3CCNCC3C)c(C)o2)cc1` (stereo not given), the INHIBITION is 35.1%.
`Cc1csc(N2CCCN(C(=O)C3(C#N)CCCC3)CC2)n1`: the INHIBITION was 63%.
In the case of `CCn1nc(C)c(CN(Cc2ccccn2)Cc2ccccc2Cl)c1C` it was -33.9%; in that of `CCCc1nc(C)c(C(=O)NCCn2nc3ccccn3c2=O)s1`, -201%; in that of `O=C(c1ccsc1)N1C[C@H]2CCC[C@@]2(COCc2cccnc2)C1`, -29.9%.
`CN(C)C1CCC2(CCN(Cc3cccnc3)CC2)c2ccccc21` (stereo not given): the INHIBITION is given as 31.3%.
With `C[C@H](O)CNc1cc(-c2ccncc2)ncn1` the figure was -170%; with `CCOc1nn(CC)cc1-c1nnc(SCc2ccccn2)n1C`, -121%; with `COc1ccccc1CNC(Cc1cccs1)c1nc(C)c(C)s1` (stereo not given), 59.8%.
For the molecule `CC(C)c1nn(C)c(N(C)C)c1CNCc1cccnc1N(C)C`, the INHIBITION was 21%.
In the case of `CN(C)CC1(O)CCCN(C(=O)Cc2ccc(Cl)c(Cl)c2)C1` (stereo not given) it was 58.9%.
In the case of `C[C@]1(O)CN(CCO)CC[C@@H]1Oc1cccc(F)c1`, the INHIBITION stood at 65.2%.
